Data: PubChem BioAssay AID1159580 (chemical genetic matrix, 2015)
Values joined by “and” are separate entries in the source; they are usually repeats but may differ in a detail not shown here. Equal values may be shown once. The campaign covered roughly 5,500 compounds. About 2,000 (36%) were called active. Inconclusive results (about 18%) are left out. No stated cut-off is given here; in the data, active means normalized growth mostly below about 0.91 (no sharp cut-off); inconclusive means no clear call, values can overlap the other calls; inactive means mostly above about 0.92. The list shows a part of the results.

Assay: chemical genetic growth profiling, strain panel (AID 1159580);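 further: tested at 20 µM; growth read once vehicle control cultures reached saturation at 30 °C; 1 = growth at the plate median or of vehicle wells; lower values mean less growth of the strain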
Conditions: growth OD

Measured: normalized growth

O=C(O)CCCCCCCC(=O)O
inactive: S. cerevisiae deletion strains, locus YKL009W, strain mrt4, hits give low values 0.937 | S. cerevisiae deletion strains, locus YKL068W, hits give low values 1.01 | S. cerevisiae deletion strains, locus YKL085W, strain MDH1 (second series), hits give low values 1 | S. cerevisiae deletion strains, locus YKL085W, strain MDH1, hits give low values 1 | S. cerevisiae deletion strains, locus YKL160W, strain elf1, hits give low values 1.04 | S. cerevisiae deletion strains, locus YKL190W, strain CNB1, hits give low values 0.992 | S. cerevisiae deletion strains, locus YKR001C, strain vps1, hits give low values 0.981 | S. cerevisiae deletion strains, locus YKR026C, strain gcn3, hits give low values 1.01 | S. cerevisiae deletion strains, locus YKR091W, strain srl3, hits give low values 0.996 | S. cerevisiae deletion strains, locus YLL001W, strain dnm1, hits give low values 1.02 | S. cerevisiae deletion strains, locus YLL026W, hits give low values 0.995 | S. cerevisiae deletion strains, locus YLL041C, strain sdh2, hits give low values 0.993 | S. cerevisiae deletion strains, locus YLR027C, strain aat2, hits give low values 1.01 | S. cerevisiae deletion strains, locus YLR039C, strain RIC1, hits give low values 0.999 | S. cerevisiae deletion strains, locus YLR058C, strain SHM2, hits give low values 0.978 | S. cerevisiae deletion strains, locus YLR102C, strain apc9, hits give low values 0.99 | S. cerevisiae deletion strains, locus YLR113W, strain HOG1, hits give low values 0.966 | S. cerevisiae deletion strains, locus YLR221C, strain rsa3, hits give low values 1.01 | S. cerevisiae deletion strains, locus YLR258W, strain gsy2, hits give low values 1.02 | S. cerevisiae deletion strains, locus YLR262C, strain YPT6 (second series), hits give low values 0.981 | S. cerevisiae deletion strains, locus YLR262C, strain YPT6, hits give low values 0.949 | S. cerevisiae deletion strains, locus YLR268W, strain sec22, hits give low values 1.01 | S. cerevisiae deletion strains, locus YLR320W, strain mms22, hits give low values 1 | S. cerevisiae deletion strains, locus YLR330W, strain CHS5, hits give low values 0.995 | S. cerevisiae deletion strains, locus YLR342W, strain FKS1 (second series), hits give low values 1.03 | S. cerevisiae deletion strains, locus YLR342W, strain FKS1, hits give low values 1.01 | S. cerevisiae deletion strains, locus YLR357W, strain rsc2, hits give low values 1.05 | S. cerevisiae deletion strains, locus YLR370C, strain arc18, hits give low values 1.01 | S. cerevisiae deletion strains, locus YLR371W, strain rom2, hits give low values 0.991 | S. cerevisiae deletion strains, locus YLR384C, strain iki3, hits give low values 0.994 | S. cerevisiae deletion strains, locus YLR418C, strain cdc73, hits give low values 1.02 | S. cerevisiae deletion strains, locus YML016C, strain PPZ1, hits give low values 0.991 | S. cerevisiae deletion strains, locus YML032C, strain rad52, hits give low values 0.972 | S. cerevisiae deletion strains, locus YML120C, strain ndi1, hits give low values 1 | S. cerevisiae deletion strains, locus YML124C, strain tub3, hits give low values 0.991 | S. cerevisiae deletion strains, locus YMR058W, strain fet3, hits give low values 1.01 | S. cerevisiae deletion strains, locus YMR078C, strain ctf18, hits give low values 0.983 | S. cerevisiae deletion strains, locus YMR125W, strain sto1, hits give low values 1.03 | S. cerevisiae deletion strains, locus YMR129W, hits give low values 1.01 | S. cerevisiae deletion strains, locus YMR205C, strain PFK2, hits give low values 1.02 | S. cerevisiae deletion strains, locus YMR223W, strain ubp8, hits give low values 1 | S. cerevisiae deletion strains, locus YMR231W, strain pep5, hits give low values 1.01 | S. cerevisiae deletion strains, locus YMR263W, strain SAP30, hits give low values 0.984 and 1.01 | S. cerevisiae deletion strains, locus YMR307W, strain GAS1, hits give low values 1.12 | S. cerevisiae deletion strains, locus YNL067W, strain RPL9B, hits give low values 0.996 | S. cerevisiae deletion strains, locus YNL071W, strain lat1, hits give low values 1 | S. cerevisiae deletion strains, locus YNL128W, strain TEP1, hits give low values 0.976 | S. cerevisiae deletion strains, locus YNL153C, strain GIM3, hits give low values 0.986 and 1.02 | S. cerevisiae deletion strains, locus YNL175C, strain NOP13, hits give low values 1.01 | S. cerevisiae deletion strains, locus YNL183C, strain NPR1, hits give low values 0.945 | S. cerevisiae deletion strains, locus YNL197C, strain WHI3, hits give low values 1.01 | S. cerevisiae deletion strains, locus YNL209W, strain ssb2, hits give low values 1 | S. cerevisiae deletion strains, locus YNL224C, strain SQS1, hits give low values 1 | S. cerevisiae deletion strains, locus YNL233W, strain BNI4, hits give low values 0.994 | S. cerevisiae deletion strains, locus YNL248C, strain rpa49, hits give low values 1.04 | S. cerevisiae deletion strains, locus YNL250W, strain rad50, hits give low values 0.988 | S. cerevisiae deletion strains, locus YNL271C, strain bni1, hits give low values 0.992 | S. cerevisiae deletion strains, locus YNL298W, strain CLA4, hits give low values 0.926 | S. cerevisiae deletion strains, locus YNL307C, strain MCK1, hits give low values 0.992 | S. cerevisiae deletion strains, locus YNL322C, strain KRE1 (second series), hits give low values 1.04 | S. cerevisiae deletion strains, locus YNL322C, strain KRE1, hits give low values 0.992 | S. cerevisiae deletion strains, locus YNR049C, strain mso1, hits give low values 1.01 | S. cerevisiae deletion strains, locus YNR052C, strain pop2, hits give low values 0.974 | S. cerevisiae deletion strains, locus YOL006C, strain TOP1, hits give low values 1.02 | S. cerevisiae deletion strains, locus YOL012C, strain htz1 0.954 | S. cerevisiae deletion strains, locus YOL147C, strain pex11, hits give low values 1 | S. cerevisiae deletion strains, locus YOR001W, strain rrp6, hits give low values 1 | S. cerevisiae deletion strains, locus YOR061W, strain CKA2, hits give low values 0.973 | S. cerevisiae deletion strains, locus YOR069W, strain VPS5, hits give low values 0.998 | S. cerevisiae deletion strains, locus YOR070C, strain gyp1, hits give low values 1.02 | S. cerevisiae deletion strains, locus YOR080W, strain dia2, hits give low values 1.01 | S. cerevisiae deletion strains, locus YOR083W, strain WHI5 (second series), hits give low values 1.02 | S. cerevisiae deletion strains, locus YOR083W, strain WHI5, hits give low values 1 | S. cerevisiae deletion strains, locus YOR106W, strain vam3, hits give low values 1.03 | S. cerevisiae deletion strains, locus YOR136W, strain idh2, hits give low values 0.962 | S. cerevisiae deletion strains, locus YOR144C, strain elg1, hits give low values 0.993 | S. cerevisiae deletion strains, locus YOR184W, strain ser1, hits give low values 0.988 | S. cerevisiae deletion strains, locus YOR231W, strain MKK1, hits give low values 0.973 | S. cerevisiae deletion strains, locus YOR265W, strain rbl2, hits give low values 1.01 | S. cerevisiae deletion strains, locus YOR270C, strain vph1, hits give low values 1.1 | S. cerevisiae deletion strains, locus YOR290C, strain snf2, hits give low values 1.04 | S. cerevisiae deletion strains, locus YOR316C, strain cot1, hits give low values 0.985 | S. cerevisiae deletion strains, locus YPL051W, strain arl3, hits give low values 1.02 | S. cerevisiae deletion strains, locus YPL055C, strain LGE1, hits give low values 0.957 | S. cerevisiae deletion strains, locus YPL078C, strain atp4, hits give low values 1.03 | S. cerevisiae deletion strains, locus YPL106C, strain sse1, hits give low values 0.996 | S. cerevisiae deletion strains, locus YPL240C, strain hsp82, hits give low values 1.01 | S. cerevisiae deletion strains, locus YPL241C, strain CIN2, hits give low values 0.997 and 1.01 | S. cerevisiae deletion strains, locus YPL256C, strain CLN2, hits give low values 0.988 | S. cerevisiae deletion strains, locus YPR119W, strain clb2, hits give low values 0.987 | S. cerevisiae deletion strains, locus YPR141C, strain kar3, hits give low values 1 | S. cerevisiae deletion strains, locus YPR163C, strain tif3, hits give low values 0.987 | S. cerevisiae deletion strains, locus YPR167C, strain met16, hits give low values 0.99 | S. cerevisiae deletion strains, strain wtn01, hits give low values 0.983 | S. cerevisiae strains, strain wild type, hits give low values 0.999
